Compounds with a hit are over-represented: about 2.4% of the library has one in this group of screens.
WRN inhibitor – blocks human WRN helicase | WRN helicase unwinding, fluorescent forked duplex, kinetic | Potency, µM (highest dose often 114 µM), without a hit: top-dose activity change, negative = inhibition, hits mostly inhibitors | hit rate 0.46% among 360,000 | AID 651768; further: on the % scale 0 is the no-effect control and ±100 the full control effect; nearly all actives have a fitted effect of over 55% in size
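Fluorescence dequenching readout, ex 525 nm/em 598 nm, kinetic mode: forked duplex DNA (100 nM final) with adjacent fluorophore and quencher unwound by WRN (20 nM final) with 2 mM ATP. Compound preincubation 15 min, room temperature.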
Pol kappa inh – inhibitors of human DNA polymerase kappa. Q9UBT6. hit rate 0.53% among 400,000. purified Pol kappa, fluorescent DNA synthesis assay, 10 min. Potency, µM (highest dose often 107 µM), for the others: at the highest dose activity, negative = inhibition, most hits filed as inhibitors; further: on the % scale 0 is the no-effect control and ±100 the full control effect
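10 nM Pol kappa preincubated 15 min at room temperature with compounds, then reaction started with substrate at 50 nM final. Fluorescence read kinetically at 0 and 10 min; buffer-only wells served as negative control.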
FEN1 inh – blocks human flap endonuclease 1 | Recombinant FEN1 flap cleavage, fluorescence, 15 min | Potency, µM (top dose mostly 114 µM), for inactives: at the highest dose activity change, negative = inhibition, hits mostly inhibitors | hit rate 0.35% among 390,000; further: on the % scale 0 is the no-effect control and ±100 the full control effect; nearly all actives have a fitted effect of over 65% in size
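Recombinant FEN1 (10 nM) was preincubated with pin-transferred compounds for 15 min at room temperature, then flap DNA substrate (50 nM final) was added. Plates were read at 0 and 15 min, and normalized concentration–response data were fitted to a four-parameter Hill equation.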
POLI inh – blocks human DNA polymerase iota activity; hit rate 1% among 390,000; AID 588590; Potency, µM (titrated, usually from 115 µM), without a hit: top-dose activity, negative = inhibition, hits mostly inhibitors; Pol iota fluorescent replication assay, 10 min; Q9UNA4
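Pol iota at 10 nM preincubated 15 min with compounds at room temperature; reaction started with fluorescent substrate, 50 nM final. Fluorescence read kinetically at 0 and 10 min; buffer-only wells as negative control.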
POLB inh – inhibitors of human DNA polymerase beta; hit rate 1.3% among 340,000; Potency, µM (titrated, usually from 114 µM), without a hit: at the highest dose activity change, negative = inhibition, hits mostly inhibitors; Pol beta primer extension/strand displacement, fluorescence kinetic; P06746; AID 485314; further: on the % scale 0 is the no-effect control and ±100 the full control effect
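Values derive from four-parameter Hill fits of normalized kinetic data: reads at 0 and 10 min following addition of 50 nM substrate to 10 nM Pol beta preincubated 15 min with compound.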
POLH inh – blocks human DNA polymerase eta activity; Q9Y253; recombinant Pol eta, fluorescent DNA replication assay; Potency, µM (highest dose often 114 µM), inactives show top-dose activity change, negative = inhibition, actives largely listed as inhibitors; hit rate 1.2% among 390,000; AID 588591; further: on the % scale 0 is the no-effect control and ±100 the full control effect
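Pol eta at 10 nM preincubated with compounds 15 min at room temperature; reaction started with fluorescent substrate (50 nM final) and read kinetically at 0 and 10 min.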
* = called active by the depositor; ? = inconclusive; . = no result given; [ ] = remark or other dose. The call rests on the fitted dose curve; in most records, active means well fitted curve in the direction sought with a large enough effect; inconclusive means small, poorly fitted or top-dose-only effect, or another doubt; inactive means no such curve, though single readings can be large; an effect the other way counts as inactive or inconclusive. Potency means the concentration at half of the fitted maximal effect.

SMILES	WRN inhibitor	Pol kappa inh	FEN1 inh	POLI inh	POLB inh	POLH inh
O=C(CSc1ncnc2ccccc12)c1ccco1	-2.5%	-3.8%	-0.1%	111.2%	-5.7%	13.7%
O=C(CSc1nnc(-c2ccc(Cl)cc2)o1)N1CCN(c2ccccc2)CC1	.	.	.	.	31.6µM*	.
COC(=O)c1[nH]c2c(c1C)C(=O)CC(c1cccc(OC)c1)C2 (stereo unspecified)	-15.1%	-22.3%	-0.8%	?	44.7µM*	-4.5%
O=C(Cc1ccccc1)Nc1ccc(C(=O)Nc2ccc(O)cc2)cc1	-12.1%	-5.5%	5.6%	19.4%	-16.8%	-22.1%
O=C1c2cc(CO)cc(O)c2C(=O)c2c(O[C@@H]3OC(CO)[C@@H](O)[C@@H](O)[C@@H]3O)cccc21 (stereo partly specified)	-10.9%	-6.2%	?	-16.7%	.	3.9%
O=C(O)CCCCCNC(=O)/C=C/c1ccco1	-11.3%	-17.4%	16.0%	-16.3%	?	2.8%
CC1CC(O)CC(C)(C)C1 (stereo unspecified)	.	-1.5%[19.4 µM]	.	.	.	.
Cc1cc(C(=O)CCl)c(C)n1Cc1ccco1	-12.8%	-20.8%	-3.0%	?	?	?
COc1ccc(N(C)S(=O)(=O)c2c(C)[nH]c(=O)[nH]c2=O)c(OC)c1	-2.4%	-6.8%	-0.2%	89.1µM*	3.5%	-12.9%
O=C(CSc1nnc(-c2ccc(S(=O)(=O)N3CCCC3)cc2)o1)NCc1ccco1	-25.9%	?	13.3%	89.1µM*	25.1µM*	?
O=[N+]([O-])c1ccc(/C=N/Nc2nc3ccccc3o2)cc1	-2.4%	-2.7%	3.5%	-1.2%	44.7µM*	-0.5%
Cc1ccccc1CNC(=O)c1c(C)oc2c1C1=NCCN1C=N2	.	0.0%	-11.4%	-0.2%	37.2%	-19.4%
CC(=O)NS(=O)(=O)c1ccc(NC(=O)c2cc3c(=O)n4ccccc4nc3s2)cc1	-34.3%	?	-4.1%	35.5µM*	79.4µM*	39.8µM*
CCOC(=O)C1=C(C)Nc2ccccc2N/C1=N\S(=O)(=O)c1ccc(Cl)cc1	0.9%	-4.3%	3.6%	8.7%	.	-12.4%
O=C(CSc1ccc(-c2nc3ccccc3[nH]2)cn1)Nc1ccc2c(c1)OCCO2	-24.7%	-4.7%[60.1 µM]	-20.9%	?	17.8µM*	-14.6%
COc1cc(C2Nc3ccccc3-c3nnc(SCc4ccc(C)cc4)nc3O2)cc(OC)c1O (stereo unspecified)	.	79.4µM*	-21.4%	?	-2.9%	-2.6%
O=C1c2ccccc2C(=O)N1OS(=O)(=O)c1ccc(F)cc1	3.2%	-8.1%	-3.3%	-15.9%	29.8%	-7.3%
O=C(CN1C(=O)c2cccnc2Sc2ccccc21)Nc1cc(F)ccc1F	.	-6.8%	-1.2%	8.9%	-10.8%	-5.5%
COc1ccc(-c2cc(=O)c3c(O)cc(O)cc3o2)cc1	-0.1%	1.3%	-16.5%	41.6%	.	-19.9%
Cc1ccc(/C=C/c2onc(C)c2S(=O)(=O)N2CCC(C(=O)N3CCC(N(C)C(C)C)CC3)CC2)cc1	.	-6.2%[60.1 µM]	-9.8%	-1.7%	-7.5%	0.9%
CCN(Cc1cccc(S(=O)(=O)O)c1)c1ccc(C(=C2C=CC(=[N+](CC)Cc3cccc(S(=O)(=O)O)c3)C=C2)c2ccc(O)cc2S(=O)(=O)O)cc1	.	2.82µM*	12.6µM*	2.24µM*	.	.
CCCC1=Nc2cc(C(=O)NC(C)c3ccccc3)ccc2Sc2ccc(C)cc21 (stereo unspecified)	.	?	?	89.1µM*	-14.2%	-10.2%
Cc1c(NC(=O)C(C)OC(=O)c2cccnc2Cl)c(=O)n(-c2ccccc2)n1C (stereo unspecified)	2.9%	5.1%	0.1%	79.4µM*	.	-9.2%
COc1cc(-c2cnc3c(NC=O)cc(-c4cccc(C(=O)NCCN(C)C)c4)cn23)cc(OC)c1OC	20µM*	.	.	.	.	.
CCn1c(SCC(=O)N/N=C/c2ccc(C)o2)nnc1-c1ccccc1	3.7%	2.1%	-6.5%	55.9%	-1.2%	-7.6%
SMILES	WRN inhibitor	Pol kappa inh	FEN1 inh	POLI inh	POLB inh	POLH inh
O=C(OC1CCOC1=O)c1ccc(Cl)c(S(=O)(=O)N2CCCCC2)c1 (stereo unspecified)	-0.8%[57.1 µM]	-11.1%	-0.1%	-1.1%	?	-29.7%
Cn1cc(NC(=O)c2cc(NC(=O)c3cc(NC=O)cn3C)cn2C)cc1C(=O)NCCC(=N)N	.	0.794µM*	.	.	14.1µM*	.
CC(Cc1c[nH]c2ccccc12)C(=O)O (stereo unspecified)	-5.1%[11.6 µM]	?	13.9%	9.7%	7.08µM*	3.3%
CCOC(=O)c1cc(=O)n2[nH]c(-c3ccc(C)cc3)cc2n1	6.3%	-17.8%	-5.1%	-2.5%	-10.4%	-12.1%
CCCN1CCC(=O)N(CCC#N)CC1	.	-4.0%	22.4%	12.8%	.	.
O=C(CCC1N=C2c3ccccc3N=C(SCc3ccc(Cl)cc3)N2C1=O)NCCc1ccccc1 (stereo unspecified)	.	-37.8%	-16.9%	89.1µM*	16.4%	-14.9%
Cc1cccc(-n2nnnc2S(C)(=O)=O)c1	.	-8.2%[60.1 µM]	9.9%	?	-1.4%	5.2%
CC(C)C1C(=O)Nc2ccc(S(=O)(=O)NCc3ccc(Cl)cc3)cc21 (stereo unspecified)	.	-10.3%	-4.3%	-17.6%	5.3%	-3.1%
c1ccc(Cn2c(SCc3nc4ccccc4s3)nnc2-c2ccco2)cc1	35.5µM*	?	?	22.4µM*	50.1µM*	14.1µM*
Nc1cccc2nc3ccccc3cc12	1.7%	8.0%	-2.5%	-14.7%	8.91µM*	14.1%
O=C(Nc1ccc2nc(-c3cccs3)c(-c3cccs3)nc2c1)N1CCCC1	.	3.2%	10.4%	47.5%	.	.
Cc1cc2nc(/C(C#N)=C\c3ccc(-c4ccccc4C(=O)O)o3)[nH]c2cc1C	-15.3%[11.6 µM]	?	?	?	?	25.1µM*
Cc1cc(C)cc(NS(=O)(=O)c2ccc3[nH]cc(C(=O)NCCc4ccccc4)c(=O)c3c2)c1	.	4.8%	-1.3%	-1.4%	2.4%	-5.7%
O=C(CC1c2ccccc2Oc2ccccc21)Nc1ccccc1F	-1.7%	-3.2%	-4.8%	89.1µM*	-2.2%	-4.6%
O=C(O)CCc1ccc(-c2ccc(Cl)cc2)n1CC(=O)O	-11.7%	-9.1%	3.8%	?	?	50.1µM*
Cc1cc(=O)[nH]c2c(N=Nc3ccc(O)cc3)c(N)nn12	?	89.1µM*	-31.6%	?	2.0%	-17.8%
CCc1ccc(NC2=NC(C(=O)c3ccccc3)CC(=O)N2)cc1 (stereo unspecified)	0.6%	-7.1%	0.1%	13.0%	?	-2.5%
O=C(NCc1cccs1)C1CC(c2ccc(Cl)cc2)=NO1 (stereo unspecified)	-8.5%	0.5%	-0.4%	27.0%	-15.7%	7.4%
COc1c(CC=C(C)C)cc(C2CC(=O)c3c(O)cc(O)cc3O2)c(CC=C(C)C)c1O (stereo unspecified)	-6.4%	-5.4%	?	-25.4%	.	-1.8%
O=C(O)COc1ccccc1C1Nc2ccccc2-c2nnc(SCc3ccc(Cl)cc3)nc2O1 (stereo unspecified)	.	-18.7%	-18.8%	-7.2%	2.51µM*	-4.9%

Assay outcomes: PubChem BioAssay, National Center for Advancing Translational Sciences (NCATS)
